# From paper PMC4336329 (PLoS ONE, 2015)
# Out of some 310,000 compounds screened, about 14,000 (4.5%) showed an effect of 50% or more. Effects have a minus sign here. The entries come from a sample that favours strong results as a whole.
# Biological target: human ether-à-go-go-related gene (hERG) potassium channel (human, UniProt Q12809)
# Assay: primary screen, population patch clamp on CHO cells stably expressing hERG; higher = less effect of the substance
# 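Also: peak tail current of the secondary pulse compared with the same well before compound.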
# human ether-à-go-go-related gene (hERG) potassium channel, sequence (Q12809 whole entry, looked up): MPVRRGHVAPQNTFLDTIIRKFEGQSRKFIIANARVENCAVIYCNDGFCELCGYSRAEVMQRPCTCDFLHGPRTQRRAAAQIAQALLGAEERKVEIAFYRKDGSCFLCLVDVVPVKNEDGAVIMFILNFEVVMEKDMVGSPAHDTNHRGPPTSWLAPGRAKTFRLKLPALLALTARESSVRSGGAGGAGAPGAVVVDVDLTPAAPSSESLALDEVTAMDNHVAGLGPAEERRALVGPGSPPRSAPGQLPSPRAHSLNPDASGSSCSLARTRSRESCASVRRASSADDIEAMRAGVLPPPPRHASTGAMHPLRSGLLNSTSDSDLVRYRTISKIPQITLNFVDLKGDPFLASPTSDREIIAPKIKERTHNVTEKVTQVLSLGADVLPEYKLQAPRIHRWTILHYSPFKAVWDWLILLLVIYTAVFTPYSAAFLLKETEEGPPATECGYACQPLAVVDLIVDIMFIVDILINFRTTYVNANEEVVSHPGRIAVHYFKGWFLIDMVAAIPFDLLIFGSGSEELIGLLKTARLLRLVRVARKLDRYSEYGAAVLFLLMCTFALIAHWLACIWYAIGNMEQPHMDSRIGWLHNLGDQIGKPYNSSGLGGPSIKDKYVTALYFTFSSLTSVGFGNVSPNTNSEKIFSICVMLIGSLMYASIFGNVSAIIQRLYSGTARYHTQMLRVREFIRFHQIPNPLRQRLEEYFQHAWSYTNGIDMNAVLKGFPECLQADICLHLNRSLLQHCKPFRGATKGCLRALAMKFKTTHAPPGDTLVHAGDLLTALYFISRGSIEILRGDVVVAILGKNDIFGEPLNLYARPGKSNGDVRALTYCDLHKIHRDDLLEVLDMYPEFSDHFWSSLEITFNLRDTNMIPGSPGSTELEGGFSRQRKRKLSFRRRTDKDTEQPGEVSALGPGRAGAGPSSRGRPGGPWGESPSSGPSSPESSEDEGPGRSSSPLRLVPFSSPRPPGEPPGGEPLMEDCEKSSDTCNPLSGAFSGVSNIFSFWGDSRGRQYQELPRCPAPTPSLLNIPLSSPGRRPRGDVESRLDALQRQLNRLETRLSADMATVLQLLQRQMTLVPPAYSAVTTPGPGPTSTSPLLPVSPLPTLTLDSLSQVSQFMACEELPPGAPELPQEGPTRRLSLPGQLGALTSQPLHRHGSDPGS
row,SMILES,"hERG current change (%, negative = inhibition) at 10uM [%]"
1,c1ccc2nc3c(nc2c1)c1ccccc1n3CCN1CCOCC1,-48.5
2,COCc1cc(CN2CCN(CCCc3ccccc3)C(CCO)C2)ccc1OC (stereo not shown),-66.1
3,COc1cc2c(cc1OC)CN(CC(=O)Nc1ccc(Cl)cc1Cl)CC2,-11.7
4,CCOC(=O)c1c(C)[nH]c(C(=O)N/N=C/c2cc([N+](=O)[O-])ccc2O)c1C,33.7
5,COc1ccc(S(=O)(=O)NCc2ccccn2)cc1NC(=O)c1ccc(Cl)cc1,-68.8
6,COc1cc(NC(=O)COc2cccc(C)c2C)ccc1NC(=O)c1ccco1,13
7,Cc1c(C(=O)C(=O)N2CCN(Cc3ccc4c(c3)OCO4)CC2)c2ccccc2n1C,-8.7
8,O=C(NCc1cccnc1)C1CCC(CNS(=O)(=O)c2cccc3nsnc23)CC1 (stereo not shown),-9.63
9,CC1CCCC(C)N1C(=O)COC(=O)c1nn(C)c(=O)c2ccccc12 (stereo not shown),1.93
10,Cc1ccccc1CSCC(=O)NCCSc1ccccn1,-3.24
11,Cc1cc(Nc2nn(C)c(N)c2C#N)ccc1F,-14.8
12,O=C(NCCN1CCN(C(=O)c2ccc([N+](=O)[O-])cc2)CC1)C(=O)NCc1ccccc1,-78.9
13,CCN(CC)c1ccc(-c2sc(Nc3ccccc3)n[n+]2-c2ccc(F)cc2)cc1.[Cl-],-71.6
14,O=C(c1sc2ccccc2c1Cl)N1CCN(c2ccccc2F)CC1,-1.51
15,Cc1ccc2cc3cc(C(=O)NCCC(C)C)oc3nc2c1,8.43
16,COc1ccc(C(=O)Nc2cc(Cl)ccc2-n2cncn2)c(OC)c1OC,-14.4
17,O=C(NCc1ccc(Cl)cc1)c1cccc2c1C(=O)N(CC1CCCO1)C2 (stereo not shown),-70.8
18,CCN(CC)CCNC(=O)c1cc2cc(Br)ccc2s1,-61.1
19,CCOc1ccc(C(=O)N2CCC3(CC2)NCCc2[nH]cnc23)cc1OCC,22.6
20,CCOC(=O)CSc1ccc2nnc(-c3cccs3)n2n1,-51.2
21,Cc1ccc2c(c1)C(c1ccccc1)N(C(=O)c1cc3ccccc3oc1=O)CC(=O)N2 (stereo not shown),-65.1
22,Cc1ccc(-n2[nH]c(C)c(/C=N/Nc3ccc([N+](=O)[O-])cc3[N+](=O)[O-])c2=O)cc1,23.9

row,SMILES,"hERG current change (%, negative = inhibition) at 10uM [%]"
1,CSc1nc2c(cc1C#N)CCCCC2,7.65
2,Cn1c(Cl)c(/C=N/OC(=O)c2ccc(Cl)cc2)c2ccccc21,-5.13
3,CCN(CC)S(=O)(=O)c1ccc(C(=O)NCc2cccs2)cc1,-20.7
4,CC1(C(=O)N2CCC(CC3CC(c4ccc(Cl)cc4)=NO3)(C(=O)NCC3CCCCC3)CC2)CC1 (stereo not shown),-40.8
5,Cc1ccc(C(CNS(=O)(=O)c2ccccc2)N2CCN(C)CC2)cc1 (stereo not shown),-53.6
6,CCn1c(COc2ccccc2)nnc1SCc1ccc(C#N)cc1,-54.1
7,CSCCC(C)N1CCC(Oc2ccc(C(=O)N3CCCC3)cc2)CC1 (stereo not shown),-31.3
8,COc1ccccc1NC(=O)Nc1ccnn1C1CCCCC1,-12.7
9,NNC(=O)CCN1CCN(C(c2ccccc2)c2ccccc2)CC1,-7.7
10,C[n+]1cn(Cc2cc(Cl)ccc2OC(F)F)c2ccccc21.[Br-],2.96
11,O=C(c1cccc(S(=O)(=O)N2CCCCCC2)c1)N1CCN(c2ccccc2F)CC1,-58
12,O=C(c1ccccc1)N1N=C(c2ccccc2O)CC1c1ccccc1 (stereo not shown),6.88
13,Cc1ccc(C(=O)N/C(=C\c2cccs2)C(=O)N2CCN(C)CC2)cc1C,-70.6
14,N#CC1(NC(=O)COC(=O)c2ccc(-c3ccc(O)cc3)cc2)CCCCC1,7.22
15,C(=N\N1CCN(Cc2cccc3ccccc23)CC1)/c1cccnc1,-1.95
16,COc1ccc(-c2cc(C(F)(F)F)nc(SCC(=O)NCc3cccs3)n2)cc1OC,-3.84
17,O=C(c1cccc(S(=O)(=O)N2CCCCC2)c1)N1CCCCC1,5.7
18,O=C(C1CCC(Cn2c(=O)[nH]c3ccccc3c2=O)CC1)N1CCN(c2ccccc2)CC1 (stereo not shown),6.47
19,COc1ccc(/C=N/NC(=O)c2cccnc2)cc1CN1CCc2ccccc2C1,-17.9
20,COc1ccc(/C=C/C(=O)N2CCCc3ccccc32)cc1,-16.8
21,Cl.FC(F)(F)c1ccc(CN2CCNCC2)cc1,0.155
22,O=C(Nc1cccc(Cl)c1)Nc1nnc(-c2ccccc2)o1,3.18

row,SMILES,"hERG current change (%, negative = inhibition) at 10uM [%]"
1,Cc1cc(C)c2nc(N(CCN(C)C)C(=O)c3ccc(S(=O)(=O)N(C)CC4CCCO4)cc3)sc2c1.Cl (stereo not shown),-43.6
2,COc1ccc2cc(C#N)c(N3CCN(C(=O)c4ccccc4C)CC3)nc2c1,-18.9
3,CCOC(=O)N1CCN(C(=O)c2cc(S(=O)(=O)N3CCc4ccccc43)ccc2OC)CC1,-52.1
4,CC(=O)c1ccc(NC(=O)CSc2nnc(-c3ccco3)c(-c3ccco3)n2)cc1,-33
5,Cc1ccc(S(=O)(=O)N2CCN(C(=O)c3ccc(S(=O)(=O)N4CCCC4)cc3)CC2)cc1,-6.64
6,CCOc1ccc(NC(=O)CSc2nnc(C)n2Cc2ccccc2)cc1,-16.4
7,COc1ccccc1NC(=O)COn1nnc2ccc(S(=O)(=O)N3CCOCC3)cc21,4.92
8,CCOC(=O)C1CCCN(C(=O)c2cc(S(=O)(=O)N3CCCCC3)c[nH]2)C1 (stereo not shown),14.5
9,CCOc1ccccc1C1CC(=O)Nc2cc3c(cc21)OCCO3 (stereo not shown),-2.02
10,CCN(CC)CCOC(=O)c1ccc(NC(=O)CCNC(=O)Cn2ccc3ccccc3c2=O)cc1,11.8
11,CN(C)CCNC(=O)c1c(NC(=O)c2ccccc2)sc2c1CCCC2,-25.9
12,CCOC(=O)c1c(C)[nH]c(C(=O)COC(=O)CN2C(=O)C3CCCCC3C2=O)c1C (stereo not shown),-16.8
13,COC(=O)c1ccccc1NC(=S)N(Cc1ccc2c(c1)OCO2)Cc1cc2ccc(OC)cc2[nH]c1=O,-13.6
14,Cc1ccc(S(=O)(=O)NCCCNc2ccc([N+](=O)[O-])cc2)cc1,-65.2
15,NNC(=O)CN1C(c2ccc(Br)cc2)=Nc2ccc(Br)cc2C1c1ccccc1 (stereo not shown),-30.8
16,O=C(NCCc1cn[nH]c1)C1CCC(=O)N(CCc2cccc(F)c2)C1 (stereo not shown),25.1
17,Cc1cc(OCC(=O)NCc2cccnc2)c2c3c(c(=O)oc2c1)CCCC3,-40.1
18,Cc1cccc2cc(CN(Cc3ccco3)C(=O)NC3CCCCC3)c(=O)[nH]c12,-38.9
19,COc1ccccc1/C=N/NC(=O)c1cccc(NC(=O)c2ccccc2C)c1,-4.64
20,O=C(CN(Cc1ccc(F)cc1)C(=O)c1csnn1)NCc1ccccc1,-31.6
21,CC1(C(=O)CSc2nc3ccccc3[nH]2)CCC(=O)O1 (stereo not shown),-70.8
22,Cc1nn(-c2ccccc2)c(Cl)c1/C=N/NC(=O)c1ccccc1F,14.6

row,SMILES,"hERG current change (%, negative = inhibition) at 10uM [%]"
1,c1ccc(N2CCN(Cc3ccnc4ccccc34)CC2)cc1,-0.764
2,CC(CN1C(C)CCCC1C)OC(=O)c1ccc(Cl)cc1Cl (stereo not shown),-51.7
3,CCCc1cc(-n2ccnc2)n2c(nc3ccccc32)c1C#N,-29.7
4,O=C(N1CCOCC1)N(Cc1ccco1)CC1CCCO1 (stereo not shown),-48.5
5,Cc1ccc2nc(N3CCN(C(=O)c4ccco4)CC3)sc2c1,-32
6,COC(=O)c1cccc(Cn2cc([N+](=O)[O-])cn2)c1,8.41
7,CC1CN(c2nc3c(c(=O)n(Cc4ccc(Cl)cc4)c(=O)n3C)n2C)CC(C)O1 (stereo not shown),-31.2
8,S=C(Nc1ccc(Cl)cc1Cl)NC1CCN(Cc2ccccc2)CC1,-2.76
9,Cc1ccc(-n2ncc3c2CC(C)(C)CC3NC(=O)CCCN2CCCC2=O)cc1 (stereo not shown),-1.21
10,Cc1ccc(S(=O)(=O)Nc2ccccc2C(=O)N2CCN(C)CC2)cc1,-3.2
11,Cc1ccc(S(=O)(=O)NC2=NCN(CCOC(=O)c3ccc([N+](=O)[O-])cc3)CN2)cc1,12.7
12,O=C(c1cc(-c2ccc(Cl)cc2Cl)on1)N1CCCC1,-0.203
13,COc1cccc(C(=O)NCCCN2CCN(CCCNC(=O)c3cccc(OC)c3)CC2)c1,-85.4
14,Cc1onc(-c2c(F)cccc2Cl)c1C(=O)c1ccccc1O,-0.367
15,Cl.O=C(CN1C2=NCCN2c2ccccc21)c1ccco1,-20.7
16,Cc1ccc(C)c(NC(=S)N2CCN(c3cccc(C(F)(F)F)c3)CC2)c1,7.13
17,COc1ccc(C(=O)C2CCCN(C(=O)Cn3cncn3)C2)cc1OC (stereo not shown),21.6
18,Cc1cccc2sc(N(CCCN(C)C)C(=O)c3ccc(C(=O)c4ccccc4)cc3)nc12,-53.2
19,O=C(CSc1nnc(NCc2ccccc2)s1)NC1CCS(=O)(=O)C1 (stereo not shown),10.1
20,O=c1cc(N2CCN(c3ccccc3F)CC2)[nH]c(=O)n1-c1ccc(Br)cc1,-16.7
21,Cc1nc2ccc(Br)cn2c1NC(C)(C)C,-20.9
22,COc1ccc(NC(=O)[C@@H]2CCCN2C(=O)c2cccs2)cc1S(=O)(=O)N1CCCCC1,-6.06
